Assay outcomes: PubChem, several laboratories
ANO1 block – TMEM16A chloride channel inhibitors, primary screen, cell-based, HTS | Anoctamin-1 (Mus musculus), Q8BHY3 | HEK293 TMEM16A/YFP iodide influx fluorescence, ionomycin | normalized B-score (activity score, 25-100; higher = stronger inhibition) at 10 µM | 1.2% of 310,000 active | AID 588511, 2011;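 active = ratio plate-corrected score three or more library SD toward inhibition, starting fluorescence score within five deviations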;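 also: score derived from kinetic fluorescence span divided by baseline fluorescence per well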
Target sequence (Q8BHY3 whole entry, looked up): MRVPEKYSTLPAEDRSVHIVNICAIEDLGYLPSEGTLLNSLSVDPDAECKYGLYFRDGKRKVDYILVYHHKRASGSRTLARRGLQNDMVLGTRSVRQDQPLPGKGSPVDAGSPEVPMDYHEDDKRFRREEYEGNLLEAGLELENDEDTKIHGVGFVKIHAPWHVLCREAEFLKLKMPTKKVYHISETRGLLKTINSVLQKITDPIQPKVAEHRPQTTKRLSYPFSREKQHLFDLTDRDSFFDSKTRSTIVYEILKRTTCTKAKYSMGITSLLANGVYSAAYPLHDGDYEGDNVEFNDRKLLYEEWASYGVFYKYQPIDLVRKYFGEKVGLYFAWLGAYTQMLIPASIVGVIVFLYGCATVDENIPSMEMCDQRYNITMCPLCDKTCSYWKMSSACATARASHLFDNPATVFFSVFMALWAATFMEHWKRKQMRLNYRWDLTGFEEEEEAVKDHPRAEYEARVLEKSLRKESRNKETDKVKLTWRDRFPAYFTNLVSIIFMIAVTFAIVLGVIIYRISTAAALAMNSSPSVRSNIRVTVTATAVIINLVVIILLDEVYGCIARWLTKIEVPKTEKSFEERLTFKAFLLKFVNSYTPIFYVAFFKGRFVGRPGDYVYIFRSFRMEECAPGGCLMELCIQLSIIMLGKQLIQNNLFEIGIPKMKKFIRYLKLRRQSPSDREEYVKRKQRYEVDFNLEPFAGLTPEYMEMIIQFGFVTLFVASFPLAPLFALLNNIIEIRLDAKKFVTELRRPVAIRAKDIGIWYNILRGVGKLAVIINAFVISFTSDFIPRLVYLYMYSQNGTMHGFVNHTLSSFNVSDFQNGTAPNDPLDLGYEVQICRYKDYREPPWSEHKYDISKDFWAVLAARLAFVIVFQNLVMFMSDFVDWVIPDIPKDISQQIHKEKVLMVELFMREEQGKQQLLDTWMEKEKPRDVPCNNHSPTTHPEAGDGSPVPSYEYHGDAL
PP5 primary – PP5 phosphatase inhibitors, primary screen, biochemical, fluorescence; inhibition, % at 6.7 µM; purified PP5c, OMFP substrate fluorescence; 0.18% of 320,000 active; AID 1987, 2009;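 active = inhibition above the campaign's mean inhibition across all tested compounds plus 3 SD, cut at about 9.5% in these data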;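 also: 0% = DMSO only and 100% = 100 µM cantharidin control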
PREPL inhibitor – PREPL enzyme inhibitors, primary screen, biochemical, fluorescence polarization; recombinant PREPL, fluorescence polarization activity-based probe; inhibition, % at 5.96 µM; 0.68% of 320,000 active; Prolyl endopeptidase-like (Homo sapiens), Q4J6C6; in the data active = inhibition above about 43%;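 also: 0% = enzyme with DMSO and 100% = wells lacking enzyme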
TMEM16A act – TMEM16A chloride channel activators or potentiators, primary screen, cell-based, HTS; HEK293 TMEM16A/YFP-H148Q/I152L, iodide quench fluorescence; active compounds read low; B-score at 10 µM; 0.3% of 340,000 active; AID 623877, 2012;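 active = fluorescence-ratio B-score plate-corrected deviation score at least 3 library SD below zero, with starting fluorescence score within 5 deviations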;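 also: channel opened by trigger with iodide after compound preincubation; score built on the fluorescence ratio of max minus min over baseline; more negative score means more quench and so TMEM16A activation or potentiation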
PP1 inh – PP1-alpha phosphatase inhibitors, primary screen, counter-screen for PP5 inhibitor project, biochemical, fluorescence, OMFP substrate, single point; inhibition, % at 6.7 µM; Serine/threonine-protein phosphatase PP1-alpha catalytic subunit (Homo sapiens), P62136; purified PP1alpha; 0.9% of 320,000 active;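 active = inhibition above the mean inhibition of all tested compounds plus 3 SD, computed separately for each screening campaign, cut at about 15% in these data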
FID counter – compounds displacing fluorescent DNA intercalator, primary screen, artefact control for HCV NS3 helicase inhibitor project, biochemical, FID fluorescence | DNA fluorescent intercalator displacement | inhibition, % at 7.9 µM | 0.17% of 290,000 active | AID 1845, 2009; in the data active = inhibition above about 37%;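 also: 0% = vehicle and 100% = reference compound; higher means more ethidium bromide displaced from hairpin DNA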
* hit, by the source's call. This is a sample that favours compounds with a hit; in the whole collection about 2.7% have one here.

How did O=c1c2ccccc2oc2ccc(-c3ccc4cc[nH]c4c3)cc12 do in these assays?
PREPL inhibitor: 15; TMEM16A act: inactive

How did COc1cccc(-c2ccc3ncnc(NCc4cccs4)c3c2)c1 do in these assays?
PP5 primary: 1; PREPL inhibitor: 14; TMEM16A act: inactive; PP1 inh: 4

How did CCn1c(=S)sc2c(=O)n(CC(=O)Nc3cc(OC)ccc3OC)c(C)nc21 do in these assays?
ANO1 block: inactive; PP5 primary: 2; PREPL inhibitor: -19; TMEM16A act: inactive; PP1 inh: -2; FID counter: -2

What do the screens show for `CC1=CC(=O)C(C(C)C)=C/C1=C(\c1cc(C(C)C)c(OP(=O)(O)O)cc1C)c1ccccc1C(=O)O`?
ANO1 block: inactive; PP5 primary: 6; PREPL inhibitor: -1; TMEM16A act: inactive; PP1 inh: 15*; FID counter: -18

How did O=C(CN1CCN(c2ccccn2)CC1)Nc1ccc(F)cc1F do in these assays?
ANO1 block: inactive; PP5 primary: 0; PREPL inhibitor: 16; TMEM16A act: inactive; PP1 inh: 4; FID counter: -17

How did COC(=O)CCC(=O)OC1(C)C(=O)C2=CN(Cc3ccc4c(c3)OCO4)C(c3ccc(OC)cc3)=CC2=C(Br)C1=O (stereo unspecified) do in these assays?
ANO1 block: inactive; PP5 primary: 4; PREPL inhibitor: 30; TMEM16A act: inactive; PP1 inh: 12

What do the screens show for `COc1ccc(Nc2cc(C(=O)NCCCN3CCN(C)CC3)c3ccccc3n2)cc1`?
ANO1 block: inactive; PP5 primary: 0; PREPL inhibitor: 21; TMEM16A act: inactive; PP1 inh: -7; FID counter: 41*

Results for C=C(C)C(=O)Nc1ccc2c(c1)OCCOCCOCCO2 ?
ANO1 block: inactive; PP5 primary: -2; PREPL inhibitor: -5; TMEM16A act: inactive; PP1 inh: 17*; FID counter: -3

Results for COc1ccc(/C=C/C(=O)Oc2ccc(C)c(C)c2)cc1OC ?
ANO1 block: inactive; PP5 primary: 2; PREPL inhibitor: 7; TMEM16A act: inactive; PP1 inh: -1; FID counter: -19

What do the screens show for `Cc1ccc(S(=O)(=O)N(C)c2ccc(OC(C)C(=O)N(C)c3ccccc3)cc2)cc1` (stereo unspecified)?
TMEM16A act: inactive

Results for Clc1ccc2c(NCc3ccccc3)ccnc2c1 ?
ANO1 block: inactive; PP5 primary: 1; PREPL inhibitor: -17; TMEM16A act: inactive; PP1 inh: 1; FID counter: -5

How did COc1cc(C2NC(=O)NC(C)=C2C(=O)OC(C)C)ccc1OC(=O)c1ccco1 (stereo unspecified) do in these assays?
ANO1 block: inactive; PP5 primary: 2; PREPL inhibitor: 79*; TMEM16A act: inactive; PP1 inh: -3; FID counter: -39

Results for Cc1cc(NC(=O)COC(=O)C2CCN(C(=O)c3ccc(Cl)cc3)CC2)no1 ?
ANO1 block: inactive; PP5 primary: -1; PREPL inhibitor: 20; TMEM16A act: inactive; PP1 inh: 0; FID counter: -12

How did C/C(=N\NC(=O)c1ccc(CN2CCc3ccccc3C2)cc1)c1ccccc1O do in these assays?
ANO1 block: 100*; PP5 primary: 4; PREPL inhibitor: 10; TMEM16A act: inactive; PP1 inh: 2; FID counter: -1

What do the screens show for `O=C(NCCOc1ccc(F)cc1)c1ccccc1SCc1ccccc1`?
ANO1 block: 25*; PP5 primary: 2; PREPL inhibitor: -73; TMEM16A act: inactive; PP1 inh: 2; FID counter: -29

How did COc1ccc(/C=N/N=C2/CC(C)(C)Cc3n[nH]c(=O)cc32)cc1 do in these assays?
ANO1 block: inactive; PP5 primary: 1; PREPL inhibitor: 4; TMEM16A act: -9.1*; PP1 inh: -2; FID counter: -3

What do the screens show for `CN(C)c1cccc(C(=O)OCCCC(=O)c2ccc(F)cc2)c1`?
PP5 primary: 2; PREPL inhibitor: 16; TMEM16A act: inactive; PP1 inh: 3

How did CCN(CC)CCOC(=O)c1ccc(NC(=O)CCCN2C(=O)/C(=C/c3cccs3)SC2=S)cc1 do in these assays?
ANO1 block: inactive; TMEM16A act: inactive; FID counter: 44*

How did CC1CCN(S(=O)(=O)c2ccc(NC(=O)Cn3nnc(-c4ccccc4)n3)cc2)CC1 do in these assays?
ANO1 block: inactive; PP5 primary: 1; PREPL inhibitor: -11; TMEM16A act: inactive; PP1 inh: 17*; FID counter: -6

How did O=c1[nH]c(C2CCN(S(=O)(=O)c3cccc(C(F)(F)F)c3)CC2)nc2c1nnn2Cc1cccc(F)c1 do in these assays?
ANO1 block: inactive; PP5 primary: 5; PREPL inhibitor: 7; TMEM16A act: inactive; PP1 inh: 14; FID counter: -30

How did c1cn2cc(CN3CCOCC3)nc2s1 do in these assays?
ANO1 block: 25*; PP5 primary: -1; PREPL inhibitor: 3; TMEM16A act: inactive; PP1 inh: 0; FID counter: 1

What do the screens show for `CCc1cc(=O)oc2cc(OCc3ccc(C(=O)O)o3)ccc12`?
ANO1 block: inactive; PP5 primary: 4; PREPL inhibitor: -9; TMEM16A act: inactive; PP1 inh: 5; FID counter: -7

What do the screens show for `O=C(NNC(=S)Nc1cccc(C(F)(F)F)c1)c1ccccc1Cl`?
ANO1 block: 25*; PP5 primary: 6; PREPL inhibitor: 10; TMEM16A act: inactive; PP1 inh: 1; FID counter: -2

Results for C=CCOC1COC2C(OCC=C)COC12 (stereo unspecified) ?
TMEM16A act: inactive

How did CCOc1ccc2noc3c2c1C(=O)c1ccccc1-3 do in these assays?
ANO1 block: inactive; PP5 primary: -24; PREPL inhibitor: 23; TMEM16A act: inactive; PP1 inh: -29; FID counter: 2

What do the screens show for `CCNc1ccc2noc3c2c1C(=O)c1ccccc1-3`?
ANO1 block: inactive; PP5 primary: -19; PREPL inhibitor: 107*; TMEM16A act: inactive; PP1 inh: -25; FID counter: 12

Results for COc1ccc(/C=N/NC(=O)c2ccc(-c3ccccc3)cc2)cc1O ?
ANO1 block: inactive; PP5 primary: -1; PREPL inhibitor: 13; TMEM16A act: inactive; PP1 inh: 2; FID counter: -19

Results for CCOc1cc(/C=N/NC(=O)CNc2ccc(C)cc2)ccc1OC(=O)c1ccccc1 ?
ANO1 block: inactive; PP5 primary: 2; PREPL inhibitor: 18; TMEM16A act: inactive; PP1 inh: 15*; FID counter: -15
